Measurements reported in the supplement of paper PMC5662767.
Structures can show the parent of a compound that is named as a salt.

The compounds below were run on Drosophila S2 cl14 SmoIP sensor cells (assay: normalized SmoIP GFP fluorescence (untreated unstimulated = 0%, untreated Hh-stimulated = 100%); higher = more Smo activation sensor fluorescence). Conditions: stimulation: Hh conditioned medium (+Hh); compound concentration: 2 uM; 24 h.
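Further: flow cytometry read-out as median GFP intensity of gated cells, compounds added 30 min before Hh-conditioned or mock medium, mock-treated cells serving as unstimulated baseline.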

Row | Structure (SMILES) | normalized SmoIP GFP fluorescence
1 | COc1c(C)cnc(Cn2cnc3c(Cl)nc(N)nc32)c1C | 121%
2 | OCc1ccc(-c2ccc(-c3ccc(CO)s3)o2)s1 | 111%
3 | NS(=O)(=O)C#Cc1ccccc1 [pifithrin-u] | 103%

Same assay, conditions: stimulation: mock conditioned medium (-Hh); compound concentration: 2 uM; 24 h

Row | Structure (SMILES) | normalized SmoIP GFP fluorescence
4 | CN(C)CC[C@H](CSc1ccccc1)Nc1ccc(S(=O)(=O)NC(=O)c2ccc(N3CCN(Cc4ccccc4-c4ccc(Cl)cc4)CC3)cc2)cc1[N+](=O)[O-] | 2.97%
5 | COc1ccc2c(c1)c(CC(=O)N1CCOCC1)c(C)n2C(=O)c1ccc(Cl)cc1 | -2.59%
6 | CCCNS(=O)(=O)Nc1ncnc(OCCOc2ncc(Br)cn2)c1-c1ccc(Br)cc1 [macitentan] | 15.2%
7 | Cc1ccc(-c2cc(C(F)(F)F)nn2-c2ccc(S(N)(=O)=O)cc2)cc1 [Celecoxib] | 2.11%
8 | CS(=O)(=O)N1CCc2c(-c3cnc(N)nc3)nc(N3CCOCC3)nc21 | -15.8%
9 | O=c1cc(-c2ccccc2)oc2cc(O)c(O)c(O)c12 [Baicalein] | 1.24%
10 | CCN1CCN(Cc2ccc(Nc3ncc(F)c(-c4cc(F)c5nc(C)n(C(C)C)c5c4)n3)nc2)CC1 | 50.1%
11 | O=C1c2ccccc2C(=O)c2c1ccc(O)c2O [Alizarin] | -7.96%
12 | C[C@@H](NCCc1ccc(O)cc1)[C@@H](O)c1ccc(O)cc1 [Ritodrine-hydrochloride-Yutopar] | -5.98%
13 | O=C(O)CCCCC(CCSCc1ccccc1)SCc1ccccc1 (stereo not given) | -1.63%
14 | O=C(NC1CCOCC1)c1ccc(-c2cc(-c3c[nH]nc3-c3ccccn3)ccn2)cc1 | -1.38%
15 | Cc1cc(/C=C/C#N)cc(C)c1Nc1ccnc(Nc2ccc(C#N)cc2)n1 [rilpivirine] | -0.151%
